This is a sample that favours compounds with a hit; in the whole collection about 3.8% have one here.
HT1080 IDH1KD tx = HT-1080 IDH1 knockdown cell toxicity (counter line). AID 686971. hit rate 2% among 360,000. HT-1080 IDH1 knockdown viability, ATP luminescence, 48 h. Potency, µM (series often up to 46.1 µM), for the others: at the top dose activity, negative = toxicity, actives largely listed as cytotoxic;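 note: 0% = DMSO wells and -100% = cell-free medium wells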
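Knockdown cells (IDH1KD HT-1080) received compounds 2 h after plating at 750 cells/well and were kept 48 h at 37 °C in 5% FBS RPMI. A CellTiter-Glo luminescence read gave % activity for curve fitting.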
ATXN2 expr inh = ATXN2 expression inhibition. hit rate 0.72% among 360,000. HEK-293 ATXN2-luciferase reporter, luminescence, 24 h. Potency, µM (doses to about 57 µM), for inactives: at the highest dose activity change, negative = inhibition, usual class: inhibitors; note: % is set by controls: 0 for no effect and ±100 for the full control effect; nearly all actives have a fitted effect of over 55% in size
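qHTS (up to 57 uM final) was run with 24 h compound exposure of reporter cells at 37 °C. Each well was multiplexed: SteadyGlo luminescence measured ATXN2-luciferase expression after a fluorogenic Gly-Phe-AFC viability readout (25 uM final).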
HepG2 viability = counter-screen for TGF-b inhibitors: cytotoxicity in HepG2 cells; HepG2 CAGA-GFP viability, ATP luminescence, 18 h; Potency, µM (series often up to 46.1 µM), without a hit: top-dose activity change, negative = cytotoxicity, actives largely listed as cytotoxic; hit rate 0.76% among 410,000; AID 588856
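CellTiter-Glo luminescence gave cytotoxicity after 18 hours at 37 degrees C. The cells were HepG2 CAGA-GFP in 1% FBS DMEM, stimulated with 500 pg/mL TGF-beta after compound addition. %Activity was normalised to no-cell wells (complete cell-killing) and DMSO (no toxicity), and curves were fitted and classified.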
S2 tox = cell viability loss in ATXN counter-screen. hit rate 0.49% among 400,000. Potency, µM (doses to about 56.7 µM), usual class: cytotoxic. S2 cells (HEK-293 line with an ATXN2-luciferase reporter) viability, CellTiter-Fluor protease fluorescence, 24 h; note: nearly all actives have a fitted effect of over 40% in size
TGFb inhibitor = blocks TGF-b signaling; hit rate 1.2% among 410,000; AID 588855; HepG2 CAGA-GFP TGF-b/SMAD3 reporter, GFP fluorescence, 18 h; TGF-beta stimulated, 500 pg/mL final; Potency, µM (top dose mostly 46.1 µM), for inactives: at the top dose activity, negative = inhibition, actives largely listed as inhibitors; note: % is set by controls: 0 for no effect and ±100 for the full control effect; nearly all actives have a fitted effect of over 65% in size
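Inhibition of TGF-beta-driven CAGA-GFP reporter expression in HEPG2 cells is measured by cellular GFP fluorescence after 18 h stimulation with 500 pg/mL recombinant TGF-beta in 1% FBS medium at 37 degrees C.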
HT1080NT lethal = kills 2HG-producing HT-1080-NT fibrosarcoma cells; Potency, µM (titrated, usually from 46.1 µM), for inactives: at the top dose activity, negative = less viability, hits mostly cytotoxic; hit rate 1.6% among 360,000; HT-1080-NT fibrosarcoma viability, CellTiter-Glo ATP luminescence, 48 h; AID 686970;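 note: NT is the 2HG producing partner of a matched IDH1 knockdown line; 0% = DMSO-treated cells and -100% = media-only wells without cells; nearly all actives have a fitted effect of over 55% in size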
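Read-out is CellTiter-Glo luminescence after 10 minutes at room temperature, following 48 hours' compound treatment of HT-1080-NT cells (750 cells/well, RPMI, 5% FBS, 37 degrees C).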
* = called active by the depositor; i = inactive; ? = inconclusive; · = no result shown; [ ] = another dose, or the depositor's remark. Calls come from the whole dose curve; as a rule, active = well fitted curve in the direction sought with a large enough effect; inconclusive = small, poorly fitted or top-dose-only effect, or another doubt; inactive = no such curve, though single readings can be large; an effect the other way counts as inactive or inconclusive. Potency is the fitted concentration of half-maximal effect.

SMILES	HT1080 IDH1KD tx	ATXN2 expr inh	HepG2 viability	S2 tox	TGFb inhibitor	HT1080NT lethal
COc1ccc(OC)c(S(=O)(=O)Nc2ccc(C)c(C)c2)c1	?	9%	-14%	i	-1%	-6%
CC(C)(C)c1ccc(C(=O)NCCc2csc3nc(-c4ccccc4F)nn23)cc1	·	0%	-22%	?	18µM*	·
O=C(c1ccc(F)cc1)N1CCC[C@H](c2nc(-c3ccc(F)cc3)no2)C1	·	16%	·	·	·	·
Oc1cc(NCc2ccc(F)cc2)cc2cccnc12	·	?	11µM*	?	?	·
Cn1nc(-c2ccc(C(=O)Nc3cccc(Cl)c3)cc2)c2ccccc2c1=O	?	16µM*	-29%	40µM*	-9%	?
COc1ccc2c(Sc3ccc(C)cc3)c(C(=O)NCC(C)c3ccccc3)[nH]c2c1 (configuration not stated)	·	8%	6%	i	23%	·
O=C(N/N=C/c1ccc(Cl)cc1)c1sccc1OCc1ccc(F)cc1	1.3µM*	6%	-18%	i	-19%	2.6µM*
O=c1c2c(-c3ccccc3)csc2nc2c3ccccc3c(NCCN3CCOCC3)nn12	10µM*	?	-4%	·	0%	15µM*
O=C(c1ccccc1Cl)N1CCCC(c2nc3c(nnn3Cc3ccc(F)cc3F)c(=O)[nH]2)C1 (configuration not stated)	·	-6%	-24%	i	-20%	·
CCCCOc1ccc(C(=O)NCC2(N3CCN(C)CC3)CCCCC2)cc1	·	·	-20%	·	0%	·
CC1(Cc2cc(Cl)ccc2C(F)(F)F)C(=O)Nc2ccc(OC(F)(F)F)cc21 (configuration not stated)	21µM*	?	-101%	?	?	?
Cc1ccccc1OCCNc1cc(N2CC(C)NC(C)C2)ccc1[N+](=O)[O-] (configuration not stated)	?	?	-116%	24µM*	?	?
Cc1ccccc1C(=O)/C=C1/c2ccccc2CC(C)(C)N1C	?	-18%	-35%	i	5%	?
Cc1ccc(C(=O)n2c3ccccc3c3ccccc32)cc1	6.5µM*	-4%	-7%	i	-9%	?
CC1CCN(C2=NC(=O)/C(=C/c3ccccc3F)S2)CC1	-21%	27%	-29%	i	-14%	-4%
Oc1ccc(N=Cc2ccc(-c3cccs3)s2)cc1	10µM*	?	7.9µM*	i	11µM*	-28%[9.24 µM]
CC(C)CCCC(C)NCCC(C)C (configuration not stated)	·	-2%	·	i	·	·
O=S(=O)(NCc1ccc(Cl)cc1)c1ccc2[nH]c3c(c2c1)CCCC3	·	?	16µM*	?	16µM*	·
CC(C)NC(=O)C1(C#N)C=C1c1ccccc1 (configuration not stated)	?	?	·	?	·	16µM*
COc1ccc(-c2nnc(SCC(=O)Nc3cccc(C(F)(F)F)c3)s2)cc1	·	0%	-4%	i	-11%	·
CCOC(=O)CSc1nc2c(sc3ccccc32)c(=O)n1CCc1ccccc1	·	-4%	-1%	i	?	·
COc1ccccc1NCC(O)Cn1c2ccccc2c2ccccc21 (configuration not stated)	?	-17%	-115%	i	13µM*	-29%

High-throughput results: PubChem, National Center for Advancing Translational Sciences (NCATS)
